Here are results for 98 compounds from PubChem BioAssay AID1259374 (The Scripps Research Institute Molecular Screening Center, 2018).

Each structure is given as a SMILES string. Out of some 650,000 compounds screened, about 5,900 (0.91%) were called active. The sample holds actives, similar compounds and a random draw of the others, so the mix is not that of the screen. Values without a mark were called inactive. No stated cut-off is given here; in the data, active means inhibition above about 50%; inactive means the rest.

For orientation: inhibition means the change of the read-out against control, counted positive when it falls.

The target of this assay is Microphthalmia-associated transcription factor (Homo sapiens) (UniProt O75030). Put plainly: MITF inhibitors, primary screen, biochemical, AlphaScreen, human (AID 1259374).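 Further: 0% = vehicle wells with protein.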 The conditions noted are these: AlphaScreen MITF homodimerization, bead proximity signal; at 2.6 µM; active compounds read high. Background: In Alpha technology, singlet oxygen from a donor bead excites a nearby acceptor bead.
Microphthalmia-associated transcription factor (Homo sapiens), sequence (O75030 whole entry, looked up): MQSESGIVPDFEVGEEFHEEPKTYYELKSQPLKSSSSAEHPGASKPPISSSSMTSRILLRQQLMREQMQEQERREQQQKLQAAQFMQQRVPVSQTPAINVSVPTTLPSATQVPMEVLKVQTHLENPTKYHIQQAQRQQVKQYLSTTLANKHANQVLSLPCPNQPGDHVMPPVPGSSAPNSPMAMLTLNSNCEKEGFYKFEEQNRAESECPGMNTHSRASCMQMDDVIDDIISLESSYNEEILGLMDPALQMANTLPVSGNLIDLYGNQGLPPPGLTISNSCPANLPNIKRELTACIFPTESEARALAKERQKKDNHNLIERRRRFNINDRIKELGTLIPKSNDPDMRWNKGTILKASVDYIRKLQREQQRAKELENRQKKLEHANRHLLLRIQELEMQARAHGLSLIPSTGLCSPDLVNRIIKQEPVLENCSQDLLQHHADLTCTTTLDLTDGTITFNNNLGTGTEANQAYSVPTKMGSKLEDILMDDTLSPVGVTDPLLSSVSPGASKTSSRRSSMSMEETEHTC
For the compound `COc1ccccc1N1CCN(C2CCN(Cc3ccccc3[N+](=O)[O-])CC2)CC1`, the inhibition was -2.11%. Consider `O=C(CSc1ccc(-c2ccccn2)nn1)Nc1ccccc1`, for which the inhibition is 49.6%.

Consider `COc1ccc(C2CC(=O)C3=C(C2)Nc2ccccc2N(C(=O)c2ccc(Cl)c(Cl)c2)C3c2ccc(C)cc2)cc1` (stereo not drawn), for which the inhibition is -2.68%.

For `O=C(NCc1ccc(Cl)cc1)C1CCN(c2nnnn2-c2ccccc2)CC1`, the inhibition is 5.24%.

In the case of `CCOC(=O)c1[nH]c(COC(C)=O)c(CCC(=O)OC)c1C`, the inhibition is -19.8%.

For `Cc1ccc(NC(=O)Cn2ccsc2=N)cc1F`, the inhibition was 6.14%.

On to `COc1ccc(CNCC2CN(CC(C)C)CCO2)cc1` (stereo not drawn), for which the inhibition is 54.3% (active). In the case of `O=c1nc(/C=C/c2cc(Cl)cc(Cl)c2OCc2ccccc2F)cc(C(F)(F)F)[nH]1` it was -1.22%; in that of `CN(c1ccccc1)C(C(=O)Nc1ccc2c(c1)OCCO2)c1ccccc1` (stereo not drawn), 17.5%; in that of `CCc1ccc(N=c2oc3c(C)ncc(CO)c3cc2C(N)=S)cc1`, 3.64%.

In the case of `O=C(CSc1cn(Cc2cccc(F)c2)c2ccccc12)Nc1ccccc1`, the inhibition was -4.78%. Take `COc1cc(CN2CCCN(C)CC2)c([N+](=O)[O-])cc1OC`: the inhibition is 14.7%. Take `CC1CCc2sc(NC(=O)c3ccccc3[N+](=O)[O-])c(C#N)c2C1` (stereo not drawn): the inhibition is 11.5%. For the compound `Cc1ccc(C(=O)N/N=C\c2ccc(-c3ccc(Br)cc3)o2)cn1`, the inhibition was 8.68%. In the case of `c1ccc(CSc2nc(C3CC3)nc3ccccc23)nc1` it was -3.42%; in that of `COC(=O)c1sc(NC(=O)c2ccccc2C)c(C#N)c1C`, 58.6% (active); in that of `Cn1c(=O)oc2cc(S(=O)(=O)N3CCC(C(=O)NCCC4=CCCCC4)CC3)ccc21`, -12.8%. For the compound `Cc1cccc(NC(=O)CC[C@H]2CN(Cc3ccccc3)CC[C@H]2N(C)C)c1`, the inhibition is -2.16%.

As to `COc1ccc(OC)c(CN2CCC(C(=O)NCC(C)C)CC2)c1`, the inhibition was 10.5%. On to `Cc1ccc(NC(=O)C2C3NC(=S)N(c4ccc(F)cc4)C2(C)Oc2ccc(Br)cc23)c(C)c1` (stereo not drawn), for which the inhibition was 8.95%. In the case of `Cc1cc(N2CCCC2)nc(Nc2ccc(NC(=O)c3c(F)cccc3Cl)cc2)n1` it was 8.34%; in that of `O=C(O)CCCCC1SCC2NC(=O)NC21O` (stereo not drawn), 115% (active). The result for `CN1CCN(c2ncnc3c2cnn3-c2ccc(Cl)c(Cl)c2)CC1` reads 10.1%.

In the case of `Cc1csc(-c2cnc3ccc(NCCc4cccnc4)nn23)c1`, the inhibition is -21.5%. For `C=CCN1C(=O)/C(=C\c2cc(OC)ccc2OC)C(=O)NC1=S`, the inhibition was 18.8%. In the case of `N#C/C(=C\c1ccc(-c2ccc(S(N)(=O)=O)cc2)o1)C(N)=O` it was 3.71%; in that of `CC(=O)N1CCN(Cc2ccc3c(c2)CN(C(=O)c2cccc(N(C)C)c2)CCO3)CC1`, 1.41%. The result for `COc1ccc(N(C(=O)Cc2nc(N)n[nH]2)C2(C(=O)Nc3ccccc3)CCCCC2)cc1` reads -1.47%; that for `C=CCC1(CC=C)CCCN1C(=O)CC1C(=O)NCCN1Cc1ccccc1C` (stereo not drawn), 5.18%. The result for `CCn1c(=O)c2ccccc2n2c(SCC(=O)Nc3nccs3)nnc12` reads 0.8%. With `CC1CN(C(=O)COc2ccc(C(C)C)cc2Br)CC(C)O1` (stereo not drawn), the inhibition was -0.26%. In the case of `O=C(CNCc1cccnc1)Nc1ccc(C(=O)N2CCCCC2)cc1`, the inhibition is 93.3% (active). On to `CCOc1cccc(/C=N/NC(=O)c2ccc(C)nc2)c1O`, for which the inhibition is 49.4%.

Take `Oc1c(C(c2cccnc2)N2CCOCC2)ccc2cccnc12` (stereo not drawn): the inhibition was 73.7% (active). The result for `OCCN1CCN(CC(O)COCCOc2ccc(Cl)cc2)CC1` (stereo not drawn) reads -9.2%.

Consider `Cc1c(C(=O)c2ccccc2)oc2ccc(NC(=O)C(C)C)cc12`, for which the inhibition was -6.05%.

As for `O=C(Nc1ccc(C(=O)O)c(C(=O)O)c1)c1cccc(N2C(=O)c3ccc([N+](=O)[O-])cc3C2=O)c1` (tested in a mixture with another compound), the inhibition is 11.7%. Turning to `COc1ccccc1C(=O)N1CCN=C1SCc1cccnc1`, the inhibition was -16.8%. In the case of `COc1cccc(C2Nc3ccc(C(=O)O)cc3C3C=CCC32)c1OC` (stereo not drawn) it was 13.7%; in that of `COCCOC(=O)c1sc(=S)n(CCOC)c1N`, -3.44%. For the compound `NS(=O)(=O)c1ccc(O)c2ccccc12`, the inhibition was 13.7%. In the case of `COc1ccc2c(c1)CC(c1nc3ccc(-c4cccnc4)cc3o1)CO2` (stereo not drawn) it was -9.3%. Take `COc1cccc(/C=N/Nc2nc(=O)[nH]nc2C)c1OC`: the inhibition is 35%.

Regarding `O=C(Nc1cccc(Cl)c1N1CCN(Cc2ccco2)CC1)c1ccc(Br)o1`, the inhibition is -6.95%.

In the case of `CCCCNc1ncnc2c1[nH]c1ccc(F)cc12`, the inhibition was 18%. Regarding `COC(=O)c1sc2ccccc2c1NC(=O)c1ccc2c(c1)OCCO2`, the inhibition is 4.39%. The result for `C=CCNC(=O)c1sc(=S)n(CC)c1N` reads 60.2% (active); that for `CCN(Cc1ccccc1)C(=O)c1cc2c(=O)n3cccc(C)c3nc2n1C`, -25.5%. The result for `c1ccc(COc2ccccc2CNCc2cccnc2)cc1` reads -4.27%; that for `COc1ccc(Br)cc1CN1CCN(C(C)=O)CC1`, 2.27%. In the case of `O=S(=O)(c1ccc(C2Nc3ccc(Cl)cc3C3C=CCC32)cc1)N1CCOCC1` (stereo not drawn) it was -9.39%.

As for `COc1cc(Br)c(/C=C2/NC(=O)N(c3cccc(Cl)c3)C2=O)cc1OC`, the inhibition was -4.06%. The result for `COc1cccc(C2C(C(=O)OC(C)C)=C(C)NC3=C2C(=O)CC(c2ccc(Cl)cc2)C3)c1OC` (stereo not drawn) reads -2.22%; that for `CC1CCN(c2cc(NCC(=O)O)c3c4c(onc24)-c2ccccc2C3=O)CC1`, 51.3% (active). Consider `O=C(NCc1ccccc1)NC(=O)c1cccnc1`, for which the inhibition was 22.7%. The result for `CN1CCN(c2cc(NCCCC(=O)O)c3c4c(onc24)-c2ccccc2C3=O)CC1` reads 10.3%. Consider `O=C(O)CCCCCNC(=O)/C(=C\c1ccco1)NC(=O)c1ccccc1`, for which the inhibition was 52.3% (active). On to `Cc1ccccc1S(=O)(=O)Cc1ccc(C(=O)NCCCN2CCCCCC2)o1`, for which the inhibition was -6.96%. In the case of `CCN1CCN(CC(O)COc2cccc(C(=O)OC)c2)CC1` (stereo not drawn) it was 53.1% (active); in that of `Cc1c(Cl)cccc1NC(=O)c1cc(S(=O)(=O)N2CCC(C)CC2)ccc1F`, 1.77%. The result for `CC1(C)CC(=O)C2=C(C1)N(c1cccc(Cl)c1Cl)C1=C(C(=O)CC(C)(C)C1)C2c1ccc(F)c(Br)c1` reads -2.02%; that for `CCOC(=O)c1ccc(N2CCN(c3ccc(F)cc3)CC2)c(NC(=O)Nc2ccc(OC)cc2OC)c1`, -1.5%; that for `CCOC(=O)CSC1=Nc2ccccc2C2=NC(C(C)C)C(=O)N12` (stereo not drawn), 1.69%.

Regarding `COc1cc(-c2cn[nH]c2)ccc1C(=O)NCC(C)c1cccs1` (stereo not drawn), the inhibition was 0.52%. In the case of `CNC(=O)/C(C#N)=C/c1cn(CC(=O)NCCOC)c2ccccc12` it was 5.66%; in that of `COc1cccc(CN2CCN(CCCc3ccccc3)CC2CCO)c1` (stereo not drawn), 69% (active).

Regarding `Cc1nnc(SCC(=O)Nc2ccc(Cc3ccc(NC(=O)CSc4nnc(C)s4)c(C(=O)O)c3)cc2C(=O)O)s1`, the inhibition was 10.6%. The result for `C=CCNC(=O)C(=O)Nc1ccccc1CC` reads 19.9%.

Consider `CCN(CC)S(=O)(=O)c1ccc(-c2csc(N3N=C(c4cccc([N+](=O)[O-])c4)CC3c3ccc(F)cc3)n2)cc1` (stereo not drawn), for which the inhibition is 3.98%.

Take `CCN(CC)c1ccc(NC(=O)CCc2nnc3ccc(N4CCCCC4)nn23)c(C)c1`: the inhibition was 15.7%. Regarding `COc1cccc(C(C)N(C)C(=O)c2cc(COc3ccc(C(C)=O)cc3)on2)c1` (stereo not drawn), the inhibition is 11.1%. `CCN1CCN(CCCCOc2ccccc2F)CC1`: the inhibition was 63.7% (active). In the case of `CCNc1nc(OC)cc(OC)n1` it was -5.7%. In the case of `CC1CCC2C(=O)N(C(CC(=O)O)c3ccco3)C(=O)C2C1` (stereo not drawn), the inhibition was 32.9%. With `COc1ccc(OCCOCCOc2ccc([N+](=O)[O-])cc2Cl)cc1`, the inhibition is 3.66%. For `CCOc1cccc(/C=N/NC(=O)COc2cccc(C)c2C)c1O`, the inhibition was 2.99%. The result for `COc1cc([N+](=O)[O-])ccc1NC(=O)/C=C/c1ccc(F)cc1` reads 0.43%.

Consider `CC(=O)Oc1ccccc1C(=O)Nc1ccc(Cl)c(Cl)c1`, for which the inhibition is 0.46%. In the case of `c1ccc(CN2CCC(N=C3NN=C(c4ccc5c(c4)OCCO5)CS3)CC2)cc1` it was -10.7%. `COc1cc(Nc2ncnc3c2nc(N2CCOCC2)n3C(C)C)cc(OC)c1OC`: the inhibition was 54.5% (active). In the case of `Clc1cccc(CN2CCN(C3CCCC3)CC2)c1` it was 67.8% (active); in that of `Clc1cccc(CN2CCN(C3CCN(Cc4ccccc4)CC3)CC2)c1`, 23.2%; in that of `Cc1ccccc1CC1(C2CCN(C(=O)C(C)C)CC2)NC(=O)N(CCCN(C)C)C1=O` (stereo not drawn), 4.98%.

Regarding `c1cc2c(cc1CN1CCN(C3CCCCC3)CC1)OCO2`, the inhibition was 60.9% (active). Regarding `CCOc1cc(CN2CCN(Cc3cc(OC)cc(OC)c3)C(CCO)C2)ccc1OC` (stereo not drawn), the inhibition was 0.98%. In the case of `Cc1cc(OCCN2CCN(C)CC2)ccc1C(C)C` it was 59.4% (active); in that of `Cc1cc(-c2ccc(S(=O)(=O)NC3CCC(C)CC3)cc2)on1` (stereo not drawn), 4.94%; in that of `CCOc1ccc2[nH]c(=O)c(CN(CCO)C(=O)c3ccco3)cc2c1`, 6.48%. Take `Cc1cc(C)c(S(=O)(=O)N(C)CCO)cc1N(C)S(=O)(=O)c1ccc(Cl)cc1`: the inhibition was -12%.

For the compound `COc1cccc(CN2CCN(Cc3ccc(C(F)(F)F)cc3)CC2)c1OC`, the inhibition is 77.8% (active). In the case of `CCOCCOC(=O)C1=C(C)NC(=O)NC1c1ccccc1` (stereo not drawn), the inhibition is 2.55%. Take `Clc1ccc(CN2CCN(CC3CC=CCC3)CC2)cc1` (stereo not drawn): the inhibition was 78.5% (active). In the case of `Cc1ccc(-c2noc(CN(C(C)C)S(=O)(=O)c3ccc(F)cc3)n2)cc1` it was -1.65%. The result for `CC1CCCCC1NC(=O)CSc1nnc(-c2ccncc2)n1CCCN(C)C` (stereo not drawn) reads 85.7% (active); that for `Clc1cccc(N2CCN(Cc3cccnc3)CC2)c1`, 49.8%; that for `CC1CCC2C(=O)N(c3cccc(Cl)c3)C(=O)C2C1` (stereo not drawn), 8.52%. For `Cc1ccc2nc3sc(C(=O)Nc4c[nH]c(=O)[nH]c4=O)c(N)c3cc2c1`, the inhibition was 0.86%. The result for `CC1(C)CC(=O)C2=C(C1)Nc1ccccc1N(C(=O)Cc1ccccc1)C2c1ccc(-c2ccc([N+](=O)[O-])cc2)o1` (stereo not drawn) reads 65.2% (active).
